According to PubChem BioAssay AID504466 (National Center for Advancing Translational Sciences (NCATS), 2011):
The campaign covered roughly 330,000 compounds. About 4,200 (1.3%) were called active. Inconclusive results (about 6%) are left out. The entries come from a sample that favours actives as a whole. Unmarked numbers belong to inactive results. Calls come from the whole dose curve; as a rule, active = well fitted activation curve with a large enough effect; inconclusive = small, poorly fitted or top-dose-only effect; inactive = no such curve, though single readings can be large or run the other way.

Assay: qHTS screen for small molecules that induce genotoxicity in human embryonic kidney (HEK293T) cells expressing luciferase-tagged ELG1; note: nearly all actives have a fitted effect of over 60% in size; for activity change, positive = activation: % of control where 0% means no effect
Details: HEK293T ELG1-luciferase reporter, luminescence, 16 h; series mostly up to 46 µM; activity change, positive = activation: at the top concentration
How it was run: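 Quantitative HTS format in 1536-well plates. HEK293T ELG1-luciferase reporter cells receive test compound and are incubated 16 hr at 37 °C, 5% CO2; ONE-Glo added, 30 min room temperature, then luminescence read.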
Potency is the fitted concentration of half-maximal effect.

Row | SMILES | Potency | activity change, positive = activation [%]
1 | O=C(N[C@H]1C/C=C\C(c2ccc(F)cc2)N(Cc2ccccc2)C(=O)C1)OCC1c2ccccc2-c2ccccc21 (stereo not given in full) | – | -1.55
2 | O=C1COc2ccc(C(=O)COC(=O)c3ccccc3Cl)cc2N1 | – | 0.842
3 | Cc1cccc(Nc2nc(-c3ccccc3)cs2)n1 | 2.91 µM (active) | –
4 | O=C(NCCCNC(=O)c1ccccc1Cl)c1cnccn1 | – | 1.2
5 | CCn1c(SCc2ccccc2)nc2cc(OC)c(OC)cc2c1=O | – | 3.09
6 | COc1ccc(CNC(=O)COC(=O)c2sccc2C)cc1OC | – | -0.24
7 | N#CNC1=NCN(CCc2ccccc2)CN1 | – | -0.27
8 | COc1ccc(OC)c(-c2csc(-c3cccs3)n2)c1 | – | 3.44
9 | CC[C@]12c3[nH]c4ccc(OC)cc4c3CCN1C(=O)C(CC(=O)NCCN1CCOCC1)C[C@@H]2C(=O)N1CCN(C(=O)C2CC2)CC1 (stereo not given in full) | – | 6.98
10 | Clc1ccccc1SCc1nc2ccccc2[nH]1 | – | 15
11 | O=C(NCc1ccccc1Cl)c1csc2c1CCCCC2 | – | 1.64
12 | O=C(NCCc1ccco1)c1ccc(OCc2cn3ccccc3n2)cc1 | – | 9.93
13 | CC(NC(=O)COC(=O)Cn1cc(C(F)(F)F)ccc1=O)c1ccccc1 (stereo not given) | – | -0.165
14 | COc1ccc(-c2noc(CN(C)S(=O)(=O)c3ccc(C)cc3)n2)cc1 | – | 13.2
15 | O=C(Nc1sc2c(c1C(=O)O)CCC2)c1ccccc1F | – | 3.4
16 | COc1cc(/C=C/C(=O)OCC(=O)c2ccccc2)cc(OC)c1OC | – | 5.34
17 | O=C(COC(=O)c1ccc2c(c1)OCCO2)NCc1ccccc1Cl | – | -2.4
18 | CC(=O)Nc1ccccc1NC(=O)c1cc(C)cc(C)c1 | – | 0.5
19 | COc1ccc(OCc2cc(C(=O)NCC3(C)COC3)no2)c(Cl)c1 | – | 12
20 | Cc1cccc(OCC(=O)OCC(=O)Nc2ccc(Cl)cn2)c1 | – | -1.42
21 | Oc1ccc(N=Cc2sc3ccccc3c2Cl)cc1 | – | -1.68
22 | COc1cccc(OCC(=O)Nc2ccccc2C(N)=O)c1 | 5.17 µM (active) | –
23 | CCN(C[C@H]1N[C@@](CC)(C(=O)OC)[C@H]2C(=O)N(C)C(=O)[C@@H]12)C(=O)Nc1ccc(F)cc1 | – | 3.56
24 | O=C(COC(=O)COc1cccc(F)c1)NCC1CCCCC1 | – | 13.6

Row | SMILES | Potency | activity change, positive = activation [%]
25 | Cc1cccc(-c2noc(CCC(=O)NC3CCCC3)n2)c1 | – | 3.59
26 | C[C@@H]1CN([C@H](C)CO)C(=O)c2cc(NC(=O)NC3CCCCC3)ccc2O[C@H]1CN(C)S(C)(=O)=O | – | -0.246
27 | Cc1c(C(=O)Nc2ccccc2)sc2nc3n(c(=O)c12)CCCCC3 | – | 10.3
28 | Cc1ccc(S(=O)(=O)N2[C@@H](c3ccc(Br)cc3)C(C(=O)O)=C[C@H]2CC2CCCC2)cc1 | – | 0.375
29 | CCCc1cc(=O)[nH]c(SCC(=O)Nc2ccc(S(=O)(=O)N3CCCC3)cc2)n1 | – | -0.499
30 | Cc1c(NC(=O)CN(C)CC(=O)Nc2ccc(F)c(F)c2F)c(=O)n(-c2ccccc2)n1C | – | 0.0923
31 | Cn1c(=O)n(C)c2cc(S(=O)(=O)Nc3ccc(F)cc3)ccc21 | – | -3.07
32 | CCN(c1ccccc1)S(=O)(=O)c1cccc(C(=O)NCc2ccccc2CN2CCOCC2)c1 | – | -11.3
33 | Cc1noc(C)c1NC(=O)Nc1cccc2c1O[C@H](CN(C)C(=O)Nc1ccccc1)[C@@H](C)CN([C@H](C)CO)C2=O | – | -0.827
34 | CN(C(=O)c1cccc(NC(=O)C2CCN(C(=O)OC(C)(C)C)CC2)c1)C1CCC1 | – | -4.07
35 | CC(C)CC1NC(=O)c2cc(Cl)ccc2-n2c1nc1ccccc1c2=O (stereo not given) | – | 0.392
36 | O=C(CCNC(=O)c1ccc(Br)cc1)NCCCc1ccccc1 | – | 2.41
37 | COc1ccc2nc(SCc3ccccc3)nc(C)c2c1 | 3.66 µM (active) | –
38 | CCCCCOC(=O)NCCOC(=O)Nc1ccc(C(=O)OCC)cc1 | – | -10.5
39 | CC(=NNC(=O)c1ccc2nc[nH]c2c1)c1ccc(Br)cc1 | – | 2.04
40 | C#CCOCCOCCOCCNc1nc(N2CCN(C(=O)[C@H](CCCN=C(N)N)n3cc(C(N)[C@@H](C)CC)nn3)CC2)nc(N2CCN(C(=O)[C@H](CO)n3cc([C@@H](N)C(C)C)nn3)CC2)n1 (stereo not given in full) | – | 2.45
41 | CCOc1cccc(C(=O)Nc2cnn(Cc3ccccc3)c2)c1 | – | 4.75
42 | Cc1nc2cc(-c3ccc(F)cc3)nn2c(N2CCOCC2)c1C | – | 10.7
43 | O=C1/C(=C\Nc2ccccc2)CCN1c1ncccn1 | 11.6 µM (active) | –
44 | Cc1ccc(-n2nc3cc(Cl)c(NC(=O)c4ccco4)cc3n2)cc1 | 11.6 µM (active) | –
45 | CCOc1cccc(C(=O)Nc2nnc(-c3cccs3)s2)c1 | 1.16 µM (active) | –
46 | Cc1ccc(C(=O)Oc2coc(CSc3nnc(NC(=O)c4cccs4)s3)cc2=O)cc1C | – | -3.29
47 | Cc1c(Cl)cnc(NC(=O)COC(=O)C2CCCC2)c1Cl | – | 4.12
48 | Cc1cc(CN(C)C(=O)c2cc(COc3ccc(C)c(C)c3)on2)n[nH]1 | 2.91 µM (active) | –

Row | SMILES | Potency | activity change, positive = activation [%]
49 | Cc1ccc(NC(=O)NC(=O)CSc2nnc(-c3ccc(OC(F)F)cc3)n2N)c(C)c1 | – | 3.7
50 | COc1cccc(NC(=O)CSc2nnc(C3CCCCC3)n2N)c1 | – | -1.51
51 | CS(=O)(=O)c1ccc(C(=O)NNC(=O)c2cccs2)cc1 | – | 1.1
52 | O=C(CN1C(=O)NC2(CCCCCC2)C1=O)NCc1ccc(F)cc1 | – | -1.42
53 | CSc1ccccc1NC(=O)c1cc(C2CC2)on1 | 23.1 µM (active) | –
54 | COc1ccc(NC(=O)CS(=O)(=O)c2ccccc2)cc1 | – | 9.22
55 | COCCNC(=O)COc1ccccc1C | – | 3.83
56 | CCN(CC)CCCNC(=O)COc1ccc2oc3c(c2c1)CCCC3 | – | -3.27
57 | COc1ccc(CCNC(=O)COC(=O)Cc2ccccc2F)cc1 | – | 2.3
58 | O=C(NNS(=O)(=O)c1c(F)cc(F)c(Cl)c1F)C12CC3CC(CC(C3)C1)C2 | – | -0.967
59 | COC(=O)CSc1nc(C)c2ccc(OC)cc2n1 | – | -1.32
60 | Cc1cc(CO)nn1-c1ccc([N+](=O)[O-])cc1 | – | -0.0391
61 | Cc1ccc(-c2nnc(SC(C)C#N)n2N)cc1 (stereo not given) | – | 13.4
62 | Cc1nnc(NC(=O)c2ccc3nccnc3c2)s1 | – | 15.1
63 | C#CCOCCOCCOCCNc1nc(N2CCN(C(=O)[C@H](CO)n3cc([C@@H](N)C(C)C)nn3)CC2)nc(N2CCN(C(=O)[C@H](CCC(=O)O)n3cc([C@@H](N)[C@H](C)CC)nn3)CC2)n1 | – | 3.78
64 | O=C(CNC(=O)c1ccccc1F)c1ccc(Br)cc1 | 5.17 µM (active) | –
65 | C#CCOCCOCCOCCNc1nc(N2CCN(C(=O)[C@H](CCC(=O)O)n3cc(CN)nn3)CC2)nc(N2CCN(C(=O)[C@H](CCC(=O)O)n3cc(CN)nn3)CC2)n1 | – | 0.694
66 | O=C1c2ccccc2C(=O)N1CCOc1ccc(F)cc1 | 20.6 µM (active) | –
67 | Cc1cc(=O)oc2cc(OCCC[n+]3ccccc3)ccc12 | – | 2.93
68 | Cc1ccc(N/C=C/C(=O)c2ccccc2)cc1C | 0.92 µM (active) | –
69 | CSCCC1NC(=O)N(CC(=O)Nc2cccc(S(=O)(=O)N3CCCCCC3)c2)C1=O (stereo not given) | – | -6.21
70 | Cc1cc(N)n2nc(-c3ccc(C(C)(C)C)cc3)cc2n1 | 0.411 µM (active) | –
71 | COC(=O)c1cc(OC)c(OC)cc1NC(=O)CSc1ccc(C)cc1 | – | -7.62
72 | COc1ccc(S(=O)(=O)Nc2cccc3c2O[C@H](CN(C)S(=O)(=O)c2ccc(OC)cc2)[C@@H](C)CN([C@H](C)CO)C3=O)cc1 | – | -0.316

Row | SMILES | Potency | activity change, positive = activation [%]
73 | CCCCOC(=O)Nc1nnc(CC(=O)NCc2ccccc2)s1 | – | 10.2
74 | CCCOC(=O)Nc1ccccc1C(N)=O | – | -0.681
75 | O=C(CSc1ccc([N+](=O)[O-])cn1)Nc1ccc(N2CCOCC2)cc1 | – | -1.03
76 | Cc1ccc(Cl)cc1NC(=O)c1ccccn1 | – | 5.69
77 | O=C(CC1SC(N2CCOCC2)=NC1=O)Nc1ccccc1F (stereo not given) | – | 3.27
78 | Cc1cc(NC(=O)CSc2ncc(C(F)(F)F)cc2Cl)no1 | – | -0.775
79 | COc1ccc2nc3n(c(=O)c2c1)-c1cc(C)ccc1C(=O)NC3Cc1ccc(O)cc1 (stereo not given) | – | 1.3
80 | CC(C)/C=N/NC(=O)c1cc(Br)ccc1O | – | -0.104
81 | CCn1nc(C(=O)NNS(=O)(=O)c2cc(/C=C/C(=O)O)cc(OC)c2OC)c2ccccc2c1=O | – | -1.69
82 | COc1ccc(C(=O)C(C)OC(=O)c2cccc(S(=O)(=O)Nc3c(C)n(C)n(-c4ccccc4)c3=O)c2)cc1 (stereo not given) | – | 1.17
83 | Cc1cc(C(=O)NCCc2ccc(Cl)cc2)c(C)o1 | 18.3 µM (active) | –
84 | CCCCSc1nnc(-c2ccc(C)cc2)o1 | 2.06 µM (active) | –
85 | COC(=O)CCC(=O)N1CCCC(CO)(Cc2ccccc2)C1 (stereo not given) | 20.6 µM (active) | –
86 | CSc1ccccc1NC(=O)c1cc(Cl)sc1Cl | – | -0.581
87 | O=C(CSc1nnc2ccccn12)c1ccccc1 | 11.6 µM (active) | –
88 | O=C(NCCC(=O)N1O[C@@H]2C=C[C@H]1C2)OCC1c2ccccc2-c2ccccc21 | – | 5.79
89 | O=C(c1noc2c1CCCC2)N1CCc2ccccc2C1 | 20.6 µM (active) | –
90 | COc1ccc2nc(NC(=O)[C@@H]3CCCN3C(=O)c3cccs3)sc2c1 | – | -1.22
91 | Cc1cccc(NC(=O)CN2C(=O)c3ccccc3C2=O)c1C | – | 0.818
92 | Cn1cncc1C#Cc1c(-c2ccsc2)sc2ccccc12 | – | -2.38
93 | CC(C)(C)OC(=O)C[C@@H]1C/C=C\C[C@@H](CC(=O)N[C@H](CO)Cc2ccccc2)C(=O)NCCOC1=O | – | 0.148
94 | COc1cc2ccccc2cc1C(=O)Nc1ccc(N2CCOCC2)cc1 | – | 16.1
95 | CCCOC(=O)C1=C(C)NC2=C(C(=O)C(C(=O)OC)C(C)C2)C1c1ccc(N(C)C)cc1 (stereo not given) | – | 0.467
